Shown are actives, neighbours in structure and some others; about 9.3% of the full set was active somewhere.
NPC1 promoter act: NPC1 promoter activation; Huh7 NPC1 promoter luciferase reporter, 24 h; Potency, µM (titrated, usually from 9.22 µM), without a hit: at the highest dose activation, usual class: activators; actives 2.4% (n = 320,000); AID 485313; note: % of control where 0% means no effect; nearly all actives have a fitted effect of over 60% in size
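In 1536-well qHTS, Huh7 cells harboring an NPC1 promoter–luciferase construct received compound for 24 h; activation was quantified by luminescence following luciferase reagent addition.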
Rab9 prom act: Rab9 promoter activation. Huh7 Rab9 promoter-luciferase reporter, luminescence, 24 h. Potency, µM (series often up to 9.22 µM), for inactives: top-dose activation, negative = inhibition, actives largely listed as activators. actives 2.8% (n = 320,000). AID 485297; note: % of control where 0% means no effect; nearly all actives have a fitted effect of over 60% in size
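Promoter activation is measured as luciferase luminescence in Huh7 cells stably transfected with a Rab9 promoter–luciferase construct, following 24 h compound exposure at 37 °C and 10 min reagent incubation at ambient temperature.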
FLuc modulator: inhibits or activates purified firefly luciferase, miR-21 counter-screen | purified FLuc, Km substrates, luminescence inhibition | Potency, µM (doses to about 57.5 µM), for the others: top-dose activity change, negative = inhibition, hits mostly inhibitors | actives 6.9% (n = 360,000);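 note: plate controls were vehicle for no effect and reference inhibitor for full effect; nearly all actives have a fitted effect of over 55% in size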
Target sequence (P08659 whole entry, looked up): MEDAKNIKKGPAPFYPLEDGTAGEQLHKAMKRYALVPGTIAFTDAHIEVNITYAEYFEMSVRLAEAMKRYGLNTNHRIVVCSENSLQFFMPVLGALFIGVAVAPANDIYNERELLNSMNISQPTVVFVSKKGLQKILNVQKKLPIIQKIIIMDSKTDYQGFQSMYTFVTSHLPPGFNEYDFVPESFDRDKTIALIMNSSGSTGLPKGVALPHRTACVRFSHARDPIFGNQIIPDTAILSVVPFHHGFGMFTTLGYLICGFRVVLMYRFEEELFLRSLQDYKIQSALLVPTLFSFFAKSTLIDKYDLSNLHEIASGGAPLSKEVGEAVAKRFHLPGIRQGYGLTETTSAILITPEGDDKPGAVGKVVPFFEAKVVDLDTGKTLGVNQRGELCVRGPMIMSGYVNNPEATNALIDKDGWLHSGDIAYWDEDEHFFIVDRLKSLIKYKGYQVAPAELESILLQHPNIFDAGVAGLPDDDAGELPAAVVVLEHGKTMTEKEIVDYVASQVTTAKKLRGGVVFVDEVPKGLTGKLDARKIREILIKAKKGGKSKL
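Purified P. pyralis luciferase (10nM final) with 10uM D-luciferin and 10uM ATP (Km levels) in 50mM Tris acetate pH 7.5, 10mM Mg acetate, 0.01% Tween-20, 0.05% BSA; qHTS 6-point titration, ~60 µM downward; luminescence read.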
ELG1 genotox: genotoxicity induction in ELG1-luciferase HEK293T cells; actives 1.3% (n = 330,000); Potency, µM (series often up to 46 µM), for the others: top-dose activity change, positive = activation, actives largely listed as activators; HEK293T ELG1-luciferase reporter, luminescence, 16 h; note: % of control where 0% means no effect; nearly all actives have a fitted effect of over 60% in size
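Cells (2,000/well) expressing the ELG1-luciferase fusion are dosed by pin tool and kept 16 hr at 37 °C, 5% CO2. Signal comes from ONE-Glo luciferase reagent after 30 min at room temperature.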
SMN2 splice enh: increases expression of the SMN2 splice variant. HEK293 SMN2-luciferase splicing reporter, luminescence, 30-36 h. Potency, µM (doses to about 46.1 µM), for inactives: top-dose activity change, positive = activation, most hits filed as activators. actives 2.8% (n = 210,000). AID 1458; note: % of control where 0% means no effect; nearly all actives have a fitted effect of over 55% in size
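qHTS luciferase splicing reporter: luminescence rises when SMN2 exon 7 is included in transfected HEK293 cells. Compound exposure lasted 30-36 h at 37C, with 4.5 mM final sodium butyrate as control, followed by a ONE-Glo read.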
ELG1 repair inh: blocks ELG1-dependent DNA repair in HEK293T cells; HEK293T ELG1-luciferase reporter, luminescence, 16 h; DNA damage induced by 5-fluorouridine; Potency, µM (highest dose often 46.1 µM), for inactives: top-dose activity change, negative = inhibition, usual class: inhibitors; actives 2.3% (n = 330,000); note: % is set by controls: 0 for no effect and ±100 for the full control effect; nearly all actives have a fitted effect of over 55% in size
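In this reporter screen, reduction of luminescence relative to DMSO vehicle indicated activity. Compounds and 5-fluorouridine were added together to 2,000 cells per well, incubated for 16 hr at 37 °C, then developed with ONE-Glo.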
Starred values were filed as active, the others as inactive; ? = inconclusive; / = no result given. Calls come from the whole dose curve; as a rule, active = well fitted curve in the direction sought with a large enough effect; inconclusive = small, poorly fitted or top-dose-only effect, or another doubt; inactive = no such curve, though single readings can be large; an effect the other way counts as inactive or inconclusive. Potency is the fitted concentration of half-maximal effect.

SMILES	NPC1 promoter act	Rab9 prom act	FLuc modulator	ELG1 genotox	SMN2 splice enh	ELG1 repair inh
COCCn1c(=O)c(-c2ccc(Cl)cc2)nc2cnc(OC)nc21	/	/	/	/	0%	/
O=C(NNC(=O)c1cc(Br)c(Br)s1)c1ccncc1	0%	2%	?	4%	/	4%
O=C/C(=C\Nc1ccccn1)c1nc2cc(Cl)ccc2o1	10%	26%	?	-2%	?	?
COc1ccc(NC(=O)COC(=O)CCCOc2ccc(Cl)cc2Cl)cc1	2%	-2%	?	4%	16%	15%
NC1=NC(=O)/C(=C/c2cccs2)S1	-9%	/	?	2%	34%	4%
COc1ccc(CCNC(=O)C(=O)NCC(c2ccco2)S(=O)(=O)c2ccccc2)cc1 (stereo unspecified)	/	/	0%	/	/	/
CC(=O)Oc1ccc(C(=O)Nc2ccc(C3(C#N)CCCC3)cc2)cc1	1.3µM*	2µM*	?	5%	/	?
CC1CCCC(C)N1/N=C/c1cc(Br)c(O)c(Br)c1 (stereo unspecified)	-1%	-5%	2%	1%	-34%	0%
CN(C)/C=N/C(=S)Nc1ccc(Cl)cc1Cl	?	?	19µM*	21µM*	?	?
COCC(=O)Nc1ccc(OCc2ccccc2)cc1	?	?	?	?	13µM*	?
O=S(=O)(c1ccc(F)cc1)N1CCN(C(=S)NC2CC2)CC1	-2%	-3%	2%	-2%	/	17%
CCCCNC(=O)c1ccccc1SCC(=O)NC1CCCCCCC1	-3%	-1%	-15%	-5%	/	0%
Cc1c(C(=O)OCC(=O)c2c(N)n(CC(C)C)c(=O)n(C)c2=O)oc2ccccc12	-10%	-8%	1%	-2%	-89%	10µM*
COc1ccc(Nc2oc(COc3cccc(C)c3)nc2C#N)cc1	?	?	5.4µM*	16µM*	19%	?
Cc1ccc(N(CC(=O)Nc2ccc(C)c(F)c2)S(=O)(=O)c2c(C)n[nH]c2C)cc1	/	/	1%	/	-2%	/
COc1ccc2cc3c(N)nn(C(=O)C4CCC(C(C)(C)C)CC4)c3nc2c1 (stereo unspecified)	11%	-2%	6%	-9%	-37%	1.8µM*
CN(C/C=C/c1ccccc1[N+](=O)[O-])Cc1ccccc1	1%	-1%	-11%	0%	/	?
O=C(Nc1ccc(Cl)cc1)C1=Cc2ccccc2OC1	3.2µM*	0.56µM*	1.9µM*	1.5µM*	22µM*	?
CN1CCN(NC(=O)c2cc(-c3ccc(Br)s3)nc3ccccc23)CC1	-5%	-1%	?	23%	/	18%
Cc1nc2ccccc2c(=O)n1/N=C/c1ccccc1	3%	4%	?	2%	4%	?
CCSc1nc2c(c(=O)[nH]c(=O)n2C)n1CC(O)COc1ccccc1C (stereo unspecified)	1%	-7%	-1%	-15%	-5%	16µM*
CC1CCCN(S(=O)(=O)c2ccc(C(=O)Nc3ccccc3-c3nc4ccccc4[nH]3)cc2)C1 (stereo unspecified)	-5%	-7%	-1%	2%	-5%	?
CC(C)n1cnc2cc(NCc3ccccc3O)ccc21	19%	?	21µM*	15%	/	?
CCCc1nnc(SCC(=O)Nc2ccc(Cl)cc2Cl)o1	5%	1%	-2%	-1%	/	25%
Cc1cccc2sc(NC(=O)CSc3cn[nH]n3)nc12	-3%	1%	-15%	0%	/	-3%
SMILES	NPC1 promoter act	Rab9 prom act	FLuc modulator	ELG1 genotox	SMN2 splice enh	ELG1 repair inh
COc1cc(SC)ccc1C(=O)Nc1ccc2c(c1)CCC2	4µM*	4µM*	2.1µM*	?	/	?
CN(C)c1ccc(/C=N/NC(=O)c2ccc3c(c2)OCCO3)cc1	?	?	4.8µM*	?	/	?
O=C(CCS(=O)(=O)c1ccc(Br)cc1)N1CCN(c2ccccc2)CC1	-1%	-3%	1%	-1%	5%	-15%
O=C(c1cnccn1)N1CCC[C@@]2(CCN(Cc3cc(C(F)(F)F)cc(C(F)(F)F)c3)C2)C1	/	/	/	/	1%	/
CCn1c2ccccc2c2c3ncc4cccn4c3ccc21	3.2µM*	?	3µM*	12%	/	?
COc1ccccc1/C=C1/C(=O)N(c2ccc([N+](=O)[O-])cc2)N=C1C	0%	4%	?	3%	/	-2%
COc1cc(C(=O)NNC(=O)CNC(=O)C2CCCCC2)ccc1OC(C)C	/	/	/	1%	/	6%
COc1cc(/C=C(\C#N)c2ccccn2)cc(OC)c1O	-7%	-1%	-4%	0%	/	-15%
CCOC(=O)c1cnc2cc(-c3ccc(Cl)cc3)nn2c1N	1.1µM*	1.3µM*	?	?	?	?
O=c1c2ccccc2oc2ccc(NCCCN3CCOCC3)cc12	2.8µM*	2.8µM*	8.5µM*	?	/	?
Cc1ccc(/C=N/c2sc3c(c2C(N)=O)CCCC3)o1	?	4µM*	11µM*	12%	?	?
COc1ccccc1NC(=O)CON=C(N)CC(=O)NC1CCCCC1	-3%	2%	7%	-2%	/	0%
COc1cccc(-c2csc(N3CCN(C(=O)NC45CC6CC(CC(C6)C4)C5)CC3)n2)c1	-6%	2%	?	-8%	-83%	23µM*
CC(C)(C)c1ccc(C(=O)NC(=S)NCc2cccnc2)cc1	13%	3%	24µM*	-3%	-40%	10%
Cn1ccnc1SCC(=O)c1c[nH]c2ccccc12	4µM*	3.5µM*	19µM*	10µM*	18µM*	?
CCCCC(=O)OCC(=O)c1[nH]c(C)c(C(C)=O)c1C	0%	-3%	11µM*	-3%	6%	8%
C/C(=N\NC(=O)c1ccc(CN2CCOCC2)cc1)c1ccc(NC(=O)c2ccccc2)cc1	?	?	?	?	11µM*	?
COc1ccc(Cl)cc1NC(=O)CN(C)C(=O)c1ccc2c(c1)CC(c1ccccc1)OC2=O (stereo unspecified)	-1%	-1%	0%	-1%	/	?
O=C(N/N=C/c1ccc([N+](=O)[O-])s1)c1cccc(Br)c1	-13%	-20%	-6%	-1%	-90%	10µM*
O=C(Nc1nc(-c2ccc(F)c(F)c2)cs1)C1=COCCO1	20%	?	?	4%	/	?
O=C(Nc1ccc2c(c1)OCO2)c1noc2c1CCCC2	0.79µM*	0.63µM*	1.5µM*	0.65µM*	/	?

Screens deposited in PubChem BioAssay by National Center for Advancing Translational Sciences (NCATS).
